± gives the standard deviation of the averaged measurements.
Columns and labels:
[1] = test system: Serratia marcescens K904 PosmB-luxCDABE reporter (pMQ747); experiment: PosmB-lux reporter fold induction (RLU/OD600 relative to no-compound control), highest over Biolog concentrations; higher = stronger reporter activation; conditions: ΔrcsB mutant CMS5177; 4 h
Experimental: (§1)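 Serratia marcescens K904 (wild type) or its isogenic ΔrcsB mutant, carrying the Rcs-dependent PosmB-luxCDABE reporter plasmid pMQ747, was grown in LB at OD600 0.1 in Biolog Phenotype MicroArray plates PM11-20 for 4 h at 30-32°C. Each compound is present at 3-4 proprietary concentrations (not stated); per the Fig. S1 legend the value given is the highest fold over those wells. Three independent trials.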

[2] = test system: Serratia marcescens K904 PosmB-luxCDABE reporter (pMQ747); experiment: PosmB-lux reporter fold induction (RLU/OD600 relative to no-compound control), highest over Biolog concentrations; higher = stronger Rcs reporter activation; conditions: wild type K904; 4 h
Experimental: as §1

Q: `CO[C@@H]1[C@@H](OC(N)=O)[C@@H](O)[C@H](Oc2ccc3c(O)c(NC(=O)c4ccc(O)c(CC=C(C)C)c4)c(=O)oc3c2C)OC1(C)C` [Novobiocin] (Biolog plate: PM12, well positions: D9-12) was tested. Which “PosmB-lux reporter fold induction” value [1] did it give?
A: The value was 2.74 ± 1.3.

Q: With `CN(C)CCCN1c2ccccc2Sc2ccc(Cl)cc21` [chlorpromazine] (Biolog plate: PM17, well positions: D9-12) as the compound, how does the “PosmB-lux reporter fold induction” value [1] read?
A: Its value is 1.63 ± 0.49.

Q: For `NCC[C@H](O)C(=O)N[C@@H]1C[C@H](N)[C@@H](O[C@H]2O[C@H](CN)[C@@H](O)[C@H](O)[C@H]2O)[C@H](O)[C@H]1O[C@H]1O[C@H](CO)[C@@H](O)[C@H](N)[C@H]1O` [Amikacin] (Biolog plate: PM11, well positions: A2-4), which “PosmB-lux reporter fold induction” value [1] is on record?
A: The value was 1 ± 0.088.

Q: And the “PosmB-lux reporter fold induction” value [2]?
A: Its value is 1.4 ± 0.2.

Q: With `CN(C)[C@@H]1C(O)=C(C(N)=O)C(=O)[C@@]2(O)C(O)=C3C(=O)c4c(O)ccc(Cl)c4[C@@H](O)[C@H]3C[C@@H]12` [Demeclocycline] (Biolog plate: PM11, well positions: D5-8) as the compound, how does the “PosmB-lux reporter fold induction” value [1] read?
A: The value was 1.59 ± 0.14.

Q: `Cn1c(=O)c2c(ncn2C)n(C)c1=O` [caffeine] (Biolog plate: PM17, well positions: H5-8) was tested. Which “PosmB-lux reporter fold induction” value [1] did it give?
A: Its value is 1.52 ± 0.34.

Q: For `C[C@@H]1O[C@@H]1P(=O)(O)O` [Phosphomycin] (Biolog plate: PM16, well positions: A5-8), which “PosmB-lux reporter fold induction” value [1] is on record?
A: Its value is 1.57 ± 0.24.

Q: How did the “PosmB-lux reporter fold induction” value [1] turn out when `CC(CN1c2ccccc2Sc2ccccc21)N(C)C` (stereo not given) [Promethazine] (Biolog plate: PM14, well positions: H5-8) was run?
A: The value was 1.43 ± 0.21.

Q: For `Nc1ccc2cc3ccc(N)cc3nc2c1` [proflavine] (Biolog plate: PM20, well positions: D1-4), which “PosmB-lux reporter fold induction” value [1] is on record?
A: Its value is 1.91 ± 0.49.

Q: With `c1ccc(-c2ccccn2)nc1` [2,2'-Dipyridyl] (Biolog plate: PM13, well positions: B5-8) as the compound, how does the “PosmB-lux reporter fold induction” value [1] read?
A: The value was 1.71 ± 1.3.

Q: With `Cc1onc(-c2ccccc2Cl)c1C(=O)N[C@@H]1C(=O)N2[C@@H]1SC(C)(C)[C@@H]2C(=O)O` [Cloxacillin] (Biolog plate: PM11, well positions: B5-8) as the compound, how does the “PosmB-lux reporter fold induction” value [1] read?
A: Its value is 1.06 ± 0.1.

Q: How did the “PosmB-lux reporter fold induction” value [1] turn out when `CCn1cc(C(=O)O)c(=O)c2cnc(N3CCNCC3)nc21` [pipemidic acid] (Biolog plate: PM18, well positions: B5-8) was run?
A: The value was 1.91 ± 0.5.

Q: How did the “PosmB-lux reporter fold induction” value [1] turn out when `N[C@H](CO)C(=O)O` [D-serine] (Biolog plate: PM17, well positions: A2-4) was run?
A: The value was 1.12 ± 0.081.

Q: For `NCC(=O)O` [Glycine] (Biolog plate: PM13, well positions: F5-8), which “PosmB-lux reporter fold induction” value [1] is on record?
A: Its value is 1.39 ± 0.27.

Q: How did the “PosmB-lux reporter fold induction” value [1] turn out when `O=[Si](O)O` [sodium metasilicate] (Biolog plate: PM18, well positions: E1-4) was run?
A: Its value is 0.928 ± 0.32.

Q: With `CC[C@H]1OC(=O)C[C@@H](O)[C@H](C)[C@@H](O[C@@H]2O[C@H](C)[C@@H](O[C@H]3C[C@@](C)(O)[C@@H](O)[C@H](C)O3)[C@H](N(C)C)[C@H]2O)[C@@H](CC=O)C[C@@H](C)C(=O)/C=C/C(C)=C/[C@@H]1CO[C@@H]1O[C@H](C)[C@@H](O)[C@@H](OC)[C@H]1OC` [Tylosin] (Biolog plate: PM13, well positions: H9-12) as the compound, how does the “PosmB-lux reporter fold induction” value [1] read?
A: The value was 4.38 ± 1.6.

Q: With `CCN1CCN(C(=O)N[C@@H](C(=O)N[C@@H]2C(=O)N3C(C(=O)O)=C(CSc4nnnn4C)CS[C@H]23)c2ccc(O)cc2)C(=O)C1=O` [cefoperazone] (Biolog plate: PM17, well positions: G9-12) as the compound, how does the “PosmB-lux reporter fold induction” value [1] read?
A: Its value is 1.44 ± 0.22.

Q: What about the “PosmB-lux reporter fold induction” value [2] of the same compound?
A: Its value is 2.11 ± 0.69.

Q: How did the “PosmB-lux reporter fold induction” value [1] turn out when `CN[C@@H]1[C@H](O)[C@H](NC)[C@H]2O[C@@]3(O)C(=O)C[C@@H](C)O[C@H]3O[C@@H]2[C@H]1O` [Spectinomycin] (Biolog plate: PM12, well positions: G1-4) was run?
A: The value was 1.6 ± 0.68.

Q: What does the source list for `Nc1ncn([C@@H]2O[C@H](CO)[C@@H](O)[C@H]2O)c(=O)n1` [5-azacytidine] (Biolog plate: PM16, well positions: E5-8)?
A: PosmB-lux reporter fold induction [1]: 2.23 ± 0.64; PosmB-lux reporter fold induction [2]: 1.15 ± 0.41

Q: `Nc1c2ccccc2nc2ccccc12` [9-Aminoacridine] (Biolog plate: PM14, well positions: B1-4) was tested. Which “PosmB-lux reporter fold induction” value [1] did it give?
A: Its value is 1.19 ± 0.19.

Q: And the “PosmB-lux reporter fold induction” value [2]?
A: The value was 1.7 ± 0.1.

Q: How did the “PosmB-lux reporter fold induction” value [1] turn out when `NC(=O)NO` [Hydroxyurea] (Biolog plate: PM15, well positions: H5-8) was run?
A: The value was 13.9 ± 5.4.

Q: Which “PosmB-lux reporter fold induction” value [1] does the source give for `O=C(O)c1cc(O)c(O)c(O)c1` [gallic acid] (Biolog plate: PM19, well positions: A5-8) here?
A: The value was 1.33 ± 0.48.

Reference: the supplement of paper PMC9942566
